# Measured values: PubChem BioAssay (EPA / NIEHS)
# Results filed as inconclusive are left out. The source made the active and inactive calls. The calls were made as follows, unless noted: active = hit-call score of the fitted dose curve at least 0.9, where 1 is the maximum; inactive = score below 0.9.
# How the values were obtained:
# [1] = TAMU_PeakParms_SingleDonor1434_Chronotropy: Texas A&M University (TAMU) 1.5-hr Human Induced Pluripotent Stem Cell (iPSC)-derived Cardiomyocytes Calcium (Ca+2) Flux Assay for Cardiotoxicity: Chronotropy (changes in peak frequency) (AID 2284217); conditions: actives raise or lower the signal
# Method in brief: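 Beat frequency of single-donor iPSC cardiomyocytes was recorded through a calcium-sensitive dye 1.5 hours after exposure to four concentrations up to 100 uM. An EC05 point of departure was derived.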
# [2] = TAMU_HCS_1.5hr_SingleDonor1434_Cytotoxicity: Cytotoxicity Assessment using High-content Screening (HCS) Fluorescent Imaging for the Texas A&M University (TAMU) 1.5-hr Human Induced Pluripotent Stem Cell (iPSC)-derived Cardiotoxicity Assay (AID 2284234; active = hit-call score of the fitted dose curve at least 0.9, where 1 is the maximum)
# Method in brief: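 Human iPSC-derived cardiomyocytes dosed at 0.2, 1, 10, 100 uM final (0.5% DMSO) for 90 min at 37 C. Hoechst 33342-stained nuclei counted by 10x high-content imaging; POD is EC10, a 10% drop in total cell count versus DMSO.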
# [3] = TAMU_PeakParms_SingleDonor1434_QT: Texas A&M University (TAMU) 1.5-hr Human Induced Pluripotent Stem Cell (iPSC)-derived Cardiomyocytes Calcium (Ca+2) Flux Assay for Cardiotoxicity: QT (decay-rise ratio) (AID 2284235; active = hit-call score of the fitted dose curve at least 0.9, where 1 is the maximum)
# Method in brief: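 iPSC-derived cardiomyocytes (single donor 1434) dosed at 0.2, 1, 10, 100 uM final in 0.5% DMSO, 90 min at 37C. Ca2+ flux fluorescence decay/rise ratio; EC05 (5% increase versus DMSO) as POD, excluding beat-arrest and severe-notch data.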
# [4] = CCTE_Mundy_HCI_Cortical_Synap_Neur_Matur_SynapseCount: CCTE's Synaptogenesis and Neurite Maturation Assay in rat cortical cells for Synapse Count, Mundy Lab (AID 2284218)
# Method in brief: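 Rat primary cortical cells in 96-well plates received AraC at DIV 5 and were dosed with chemicals at DIV 7 with media change, through DIV 12 (288.33 h). Synapses per neuron counted by high-content imaging of MAP2/synaptophysin/Hoechst staining, versus DMSO baseline.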
# [5] = CCTE_Mundy_HCI_hN2_NOG_NeuriteCount: CCTE's Neurite Outgrowth Assay in human hN2 cells for Neurite Count, Mundy Lab (AID 2284219; active = hit-call score of the fitted dose curve at least 0.9, where 1 is the maximum)
# Method in brief: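 In this morphology assay, hNP1-derived neurons received test chemical 2 h post-plating and were fixed two days later in warm paraformaldehyde/sucrose containing Hoechst 33342. Neurites, labelled by rabbit anti-βIII-tubulin (1:800) and Alexa Fluor-488 (1:500), were counted automatically.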
# [6] = CCTE_Mundy_HCI_hN2_NOG_NeuriteLength: CCTE's Neurite Outgrowth Assay in human hN2 cells for Neurite Length, Mundy Lab (AID 2284220; active = hit-call score of the fitted dose curve at least 0.9, where 1 is the maximum)
# Method in brief: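 Read-out is neurite length from high-content imaging of βIII-tubulin/Alexa Fluor-488-labelled neurons, referenced to DMSO controls.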
# [7] = CCTE_Mundy_HCI_hN2_NOG_NeuronCount: CCTE's Neurite Outgrowth Assay in human hN2 cells for Neuron Count, Mundy Lab (AID 2284221; active = hit-call score of the fitted dose curve at least 0.9, where 1 is the maximum)
# Method in brief: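 Read-out is the number of betaIII-tubulin-positive neurons imaged by automated high-content analysis, with DMSO as negative control.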
# [8] = CCTE_Mundy_HCI_Cortical_Synap_Neur_Matur_NeuriteCount: CCTE's Synaptogenesis and Neurite Maturation Assay in rat cortical cells for Neurite Count, Mundy Lab (AID 2284222);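 also: exposure from day 7 to day 12 in vitro with readout at day 12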
# Method in brief: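 Chemical exposure runs DIV 7–12 in rat cortical cultures, glia suppressed by AraC at DIV 5; measurement is at DIV 12. Imaging-derived neurite counts are fitted against DMSO baseline.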
# [9] = CCTE_Mundy_HCI_Cortical_Synap_Neur_Matur_CellBodySpotCount: CCTE's Synaptogenesis and Neurite Maturation Assay in rat cortical cells for Cell Body Spot Count, Mundy Lab (AID 2284223)
# Method in brief: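 High-content imaging counts synaptophysin puncta on neuronal cell bodies per neuron after MAP2/synaptophysin immunostaining. Rat primary cortical cells, glia arrested with AraC at DIV 5, were exposed DIV 7–12; signal decrease measured against DMSO.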
# [10] = CCTE_Mundy_HCI_Cortical_NOG_BPCount: CCTE's Neurite Outgrowth Assay in rat cortical cells for Branch Point Count, Mundy Lab (AID 2284237);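 as to AC50: branch points counted about two days after chemical exposure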
# Method in brief: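 Measured 50.33 h after dosing, this morphology endpoint uses rat primary cortical cultures labelled for betaIII-tubulin. Branch points are quantified by high-content imaging, with DMSO as negative control and baseline.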
# [11] = CCTE_Mundy_HCI_hNP1_Casp3_7: CCTE's Caspase-Glo 3/7 Assay in human neuroprogenitor cells for Apoptosis, Mundy Lab (AID 2284240)
# Method in brief: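 Luminescent caspase-3/7 readout, 26.5 h post-dose, in human neural progenitor cells from WA09 embryonic stem cells. Cells grew 40–44 h at 37 °C, 5% CO2 before chemical addition. Activity analysed as signal increase over DMSO baseline.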
# [12] = CCTE_Mundy_HCI_hNP1_CellTiter: CCTE's Cell Titer-Glo 2 Assay in human neuroprogenitor cells for Viability, Mundy Lab (AID 2284241; active = hit-call score of the fitted dose curve at least 0.9, where 1 is the maximum;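 as to AC50: a hit is a drop in ATP luminescence versus DMSO meaning reduced viability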)
# Method in brief: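 Viability read as luminescent ATP content (CellTiter-Glo, 30 min room temperature) twenty-four hours after dosing, relative to DMSO. Cells: WA09-derived hNP1 neuroprogenitors on poly-L-ornithine/laminin, plated 40 to 44 hours before chemical.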
# [13] = CCTE_Mundy_HCI_Cortical_Synap_Neur_Matur_NeuronCount: CCTE's Synaptogenesis and Neurite Maturation Assay in rat cortical cells for Neuron Count, Mundy Lab (AID 2284242; active = hit-call score of the fitted dose curve at least 0.9, where 1 is the maximum;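 as to AC50: hits reduce neuron count versus DMSO baseline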)
# Method in brief: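 Rat primary cortical cells received AraC at DIV 5 to arrest glia, then were dosed with chemicals at DIV 7 through DIV 12. Fixed cells were stained for nuclei, MAP2 and synaptophysin, and neurons were counted by high-content imaging relative to DMSO.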
# [14] = IUF_NPC2c_oligodendrocyte_migration_120hr: Leibniz Research Institute for Environmental Medicine (IUF) 120-hour Neural Progenitor Cell Migration Assay for Oligodendrocyte Migration (NPC2c) (AID 2284297);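 also: O4-positive oligodendrocyte migration distance divided by radial glia migration distance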
# Method in brief: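 Exposure runs 5 days from differentiation onset at 37C, seven concentrations plus solvent control, DMSO at most 0.1%, applied to primary hNPC spheres on laminin. After fixation, O4 immunostaining gives oligodendrocyte distance from the sphere core, relative to radial glia migration.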
# [15] = IUF_NPC2a_radial_glia_migration_120hr: Leibniz Research Institute for Environmental Medicine (IUF) 120-hour Neural Progenitor Cell Migration Assay for Radial Glia Migration (NPC2a) (AID 2284298)
# Method in brief: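 Migration distance in um, sphere core edge to migration-area edge, derived by nuclei-density algorithm from Hoechst images after 120 h compound exposure. Primary hNPC spheres differentiated on poly-D-lysine/laminin in N2 medium, 37C; medium half-replaced day 3.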
# [16] = IUF_NPC2a_radial_glia_migration_72hr: Leibniz Research Institute for Environmental Medicine (IUF) 72-hour Neural Progenitor Cell Migration Assay for Radial Glia Migration (NPC2a) (AID 2284299)
# Method in brief: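 Human fetal cortex (GW 16-19) neural progenitor spheres, 0.3 mm, plated on poly-D-lysine/laminin in N2 differentiation medium with compound from day 0. Radial glia migration distance (um, sphere core edge to migration edge) measured manually in four directions on 72 h brightfield images; well mean used.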
# [17] = IUF_NPC2b_neuronal_migration_120hr: Leibniz Research Institute for Environmental Medicine (IUF) 120-hour Neural Progenitor Cell Migration Assay for Neuron Migration (NPC2b) (AID 2284300)
# Method in brief: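 TUBB3-positive neurons are imaged after 120 h of differentiation, and their mean distance from the sphere edge is normalised to radial glia migration. Single 0.3 mm fetal hNPC spheres on poly-D-lysine/laminin received 7 compound concentrations, ≤0.1% DMSO, refreshed at day 3.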
# [18] = IUF_NPC3_neuronal_differentiation_120hr: Leibniz Research Institute for Environmental Medicine (IUF) 120-hour Neuronal Differentiation Assay (NPC3) (AID 2284301)
# Method in brief: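 Human fetal (GW 16-19) neural progenitor spheres (0.3 mm) plated on poly-D-lysine/laminin in N2 differentiation medium, exposed 120 h at 37C with half-medium renewal day 3; 7 concentrations. TUBB3+ cells as % of Hoechst nuclei, CNN-identified; DMSO baseline.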
# [19] = CCTE_Mundy_HCI_hNP1_Pro_ResponderAvgInten: CCTE's Proliferation Assay in human neuroprogenitor cells, Mundy Lab (AID 2284224; active = hit-call score of the fitted dose curve at least 0.9, where 1 is the maximum;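 also: human neural progenitor cells hNP1 derived from WA09 embryonic stem cells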)
# Method in brief: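 Proliferation read as average intensity of BrdU-positive cells, imaged at 26.25 h post-dosing: chemical exposure started after 40–44 h culture, BrdU during final 4 h, paraformaldehyde fixation. Positive-direction fit relative to DMSO.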
# [20] = CCTE_Mundy_HCI_Cortical_NOG_NeuronCount: CCTE's Neurite Outgrowth Assay in rat cortical cells for Neuron Count, Mundy Lab (AID 2284236; active = hit-call score of the fitted dose curve at least 0.9, where 1 is the maximum;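 also: neurons counted by imaging betaIII-tubulin and Hoechst stained cortical cells; cells exposed to compound for about 48 hours before fixation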)
# Method in brief: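 Read-out: neuron number by high-content imaging of betaIII-tubulin (Alexa Fluor-488) and Hoechst-labelled rat primary cortical cells.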
structure (smiles),measurement,setting,value
c1ccc2ccccc2c1,AC50,[1],9.92 µM (active)
same,outcome,[2],inactive
same,outcome,[3],inactive
CN(C)c1ccc(C(=C2C=CC(=[N+](C)C)C=C2)c2ccc(N(C)C)cc2)cc1,outcome,[1],inactive
same,AC50,[2],4.8 µM (active)
same,AC50,[3],0.352 µM (active)
CN1C(=O)CC[C@H]1c1cccnc1,outcome,[4],inactive
same,outcome,[5],inactive
same,outcome,[6],inactive
same,outcome,[7],inactive
same,outcome,[8],inactive
same,outcome,[9],inactive
same,outcome,[10],inactive
same,outcome,[11],inactive
same,outcome,[12],inactive
same,outcome,[13],inactive
CC(C)(c1cc(Br)c(O)c(Br)c1)c1cc(Br)c(O)c(Br)c1,outcome,[1],inactive
same,AC50,[2],84.8 µM (active)
same,AC50,[14],3.61 µM (active)
same,AC50,[15],3.14 µM (active)
same,AC50,[16],3.76 µM (active)
same,AC50,[17],5.12 µM (active)
same,AC50,[18],5.06 µM (active)
Oc1ccccc1,outcome,[4],inactive
same,outcome,[5],inactive
same,outcome,[6],inactive
same,outcome,[7],inactive
same,outcome,[8],inactive
same,outcome,[9],inactive
same,outcome,[10],inactive
same,outcome,[11],inactive
same,outcome,[12],inactive
CC/C(=C(/CC)c1ccc(O)cc1)c1ccc(O)cc1,outcome,[1],inactive
same,AC50,[4],15.4 µM (active)
same,AC50,[5],9.12 µM (active)
same,AC50,[6],7.97 µM (active)
same,AC50,[7],3.72 µM (active)
same,outcome,[8],inactive
same,outcome,[9],inactive
same,outcome,[19],inactive
same,AC50,[2],50 µM (active)
same,outcome,[3],inactive
same,AC50,[20],28.9 µM (active)
same,AC50,[10],12.8 µM (active)
same,AC50,[11],26.5 µM (active)
same,AC50,[12],29.7 µM (active)
same,AC50,[13],14 µM (active)
O=C1O[C@H]([C@@H](O)CO)C(O)=C1O,outcome,[1],inactive
same,outcome,[4],inactive
same,outcome,[8],inactive
same,outcome,[9],inactive
same,outcome,[20],inactive
same,outcome,[10],inactive
same,outcome,[11],inactive
same,outcome,[12],inactive
same,outcome,[14],inactive
same,outcome,[15],inactive
same,outcome,[16],inactive
same,outcome,[17],inactive
same,outcome,[18],inactive
CCCOC(=O)c1cc(O)c(O)c(O)c1,AC50,[1],50 µM (active)
same,outcome,[2],inactive
same,AC50,[3],22.1 µM (active)
